Compound activity (PubChem)
This is a sample that favours compounds with a hit; in the whole collection about 3% have one here.
Peg3 promoter: Peg3 promoter activity inhibition; hit rate 1.7% among 360,000; AID 588405; HeLa PEG-Prom luciferase reporter, luminescence, overnight; inhibition, % at 20 µM;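 active means inhibition of at least 50% at 20 µM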
MITF TRPM1 inh: inhibitors of MITF-driven TRPM1 promoter in melanoma cells. hit rate 0.83% among 330,000. AID 488899. inhibition, % at 12.5 µM. SK-MEL-5 TRPM1 promoter luciferase, 24 h;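 active means mean inhibition across replicates of 60% or more, whatever share of single replicates reaches that level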
KKLEB cytotox: CF airway cell cytotoxicity counter-screen. KKLEB CF airway cells viability, ATPlite luminescence, overnight; hits give low values; cells stimulated with P. aeruginosa culture filtrate. activity change (cytotoxicity), % at 5 µM. hit rate 0.36% among 360,000;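 active means corrected activity change at or below -50% at 5 µM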
ABHD5-PLIN5 inh: ABHD5-PLIN5 protein interaction inhibition. inhibition, % at 4 µM. hit rate 0.78% among 360,000. Split G. princeps luciferase complementation, luminescence, 4 h;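 active means inhibition above the mean inhibition across every tested compound plus 3 SD, cut at about 22% in these data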;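 further: 0% = DMSO only wells and the 100% control is not disclosed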
Target sequence (Q00G26 whole entry, looked up): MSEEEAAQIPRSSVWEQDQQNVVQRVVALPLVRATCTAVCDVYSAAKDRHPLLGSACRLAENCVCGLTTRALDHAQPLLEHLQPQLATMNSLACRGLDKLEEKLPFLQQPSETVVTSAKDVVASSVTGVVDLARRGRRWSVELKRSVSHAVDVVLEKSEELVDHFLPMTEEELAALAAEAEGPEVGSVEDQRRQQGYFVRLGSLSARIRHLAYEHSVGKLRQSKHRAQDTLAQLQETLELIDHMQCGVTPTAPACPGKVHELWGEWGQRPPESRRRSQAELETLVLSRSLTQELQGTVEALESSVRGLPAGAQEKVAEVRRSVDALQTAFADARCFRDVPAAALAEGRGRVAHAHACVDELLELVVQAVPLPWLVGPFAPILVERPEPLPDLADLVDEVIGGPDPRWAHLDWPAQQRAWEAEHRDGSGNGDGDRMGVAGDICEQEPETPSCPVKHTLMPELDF
Target sequence (Q8WTS1 whole entry, looked up): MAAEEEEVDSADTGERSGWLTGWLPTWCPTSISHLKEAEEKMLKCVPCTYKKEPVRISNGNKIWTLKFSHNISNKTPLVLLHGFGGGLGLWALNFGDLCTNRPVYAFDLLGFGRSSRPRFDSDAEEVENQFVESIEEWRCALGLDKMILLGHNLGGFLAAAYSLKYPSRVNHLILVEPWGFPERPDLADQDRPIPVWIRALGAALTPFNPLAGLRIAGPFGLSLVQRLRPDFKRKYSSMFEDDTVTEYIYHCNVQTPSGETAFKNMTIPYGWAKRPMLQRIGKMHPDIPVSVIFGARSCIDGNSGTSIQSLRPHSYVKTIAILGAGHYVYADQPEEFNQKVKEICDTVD
HIF-2a block: HIF-2a inhibition; inhibition, % at 18.8 µM; 786-0 RCC cells HIF-2a reporter, luciferase luminescence, overnight; AID 624352; hit rate 0.72% among 360,000;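 active means inhibition of the luminescence signal of 40% or more relative to plate controls, in a single-dose primary screen at 18.75 µM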
CF NFkB block: cystic fibrosis NF-kB activation inhibition | KKLEB NF-kB-GFP reporter, PAF-induced, GFP fluorescence overnight | inhibition, % at 5 µM | hit rate 0.86% among 360,000 | AID 588850;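 active means at least 50% inhibition at 5 µM, scaled per plate between neutral and stimulator controls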;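 further: PAF is a Pseudomonas aeruginosa culture filtrate used as stimulus; plate controls were PAF-stimulated DMSO wells for no effect and unstimulated DMSO wells for full effect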
Active calls of the source: *; ? = inconclusive; . = not tested or not shown.

SMILES	Peg3 promoter	MITF TRPM1 inh	KKLEB cytotox	ABHD5-PLIN5 inh	HIF-2a block	CF NFkB block
Cc1cc(C)c2sc(N(CCN(C)C)C(=O)c3c(F)cccc3F)nc2c1	3	11	-20	22	-7	22
Cc1c2c(nc3ccccc13)CCC(C)C2 (stereo unspecified)	-45	-9	1	-6	-57	12
O=C(NCC1CCCO1)c1cc2c([nH]c3ccccc32)c(-c2cccc(Cl)c2)n1 (stereo unspecified)	53*	.	1	1	-22	-11
CCOC(=O)/C(N=Nc1ccc(F)cc1)=C(/O)c1ccc([N+](=O)[O-])cc1	-6	16	-14	4	-1	67*
O=c1c2ccccc2sc2c(CO)ccc(NCCN3CCCCC3)c12	88*	15	-2	0	55*	-74
CC(C)c1ccc(C(=O)NCCCN2CCOCC2)cc1	-33	-17	7	1	-71	-17
CCOC(=O)C1=C(C)N=c2s/c(=C/c3ccc(OCC(=O)O)cc3)c(=O)n2C1c1cc(OC)c(OC)c(OC)c1 (stereo unspecified)	-3	-2	2	-5	21	7
CCN(CC)S(=O)(=O)c1ccc(C(=O)Nc2cc(S(=O)(=O)N3CCOCC3)ccc2N2CCN(C)CC2)cc1	-3	-3	-2	-4	8	4
COC(=O)[C@@H]1C[C@]2(OC(=O)c3ccccc3)C=CC(=O)C[C@@H]2N1C(=O)OCc1ccccc1	72*	?	-23	45*	91*	50*
CN(c1ccccc1)P(=O)(N(C)c1ccccc1)N(C)c1ccccc1	13	-11	-16	6	9	17
O=C(N/N=C/c1c(O)ccc2ccccc12)c1cccnc1	52*	49	0	10	-10	4
NC(=O)/C=C/C(=O)Nc1ccc(Cl)cc1	63*	2	-12	8	13	-5
O=[N+]([O-])c1ccc(Sc2cccc[n+]2[O-])c2nonc12	111*	100*	-97*	86*	91*	84*
CC(C)CCNCC(O)CON=C1c2ccccc2-c2ccccc21 (stereo unspecified)	107*	-15	-18	11	9	10
COc1cc(C2C3=C(COC3=O)Oc3cc4c(cc32)OCO4)cc(OC)c1OC(C)=O (stereo unspecified)	-37	55	-34	-4	14	67*
O=C(O)c1cccc(-c2nnn(Cc3ccccc3)n2)c1	-113	-7	4	2	-27	-2
CCN(CC)C(=O)[C@H]1C[C@H](CC(=O)NCc2ccc(OC)c(OC)c2)C(=O)N2CCc3c([nH]c4cc(-c5ccco5)ccc34)[C@]12C	22	15	-12	23*	8	10
COc1ccc(/C=N/Nc2nc(Nc3ccccc3)nc(N3CCCC3)n2)cc1[N+](=O)[O-]	60*	57	7	-3	-7	-19
CCOC(=O)C(=O)Nc1cccc(C(=O)OCC)c1	0	0	-2	9	14	-21
COC(=O)c1ccc2nc(C)cc(Nc3ccccc3C)c2c1	1	8	-10	5	-4	-21
O=C1C2C3CC4C5C3C1C5C1(SCCS1)C42 (stereo unspecified)	-7	.	-10	1	3	-5
CC1CC(C)C[N+](=C2C=C(N3CCCC3)CC(C)(C)C2)C1 (stereo unspecified)	34	70*	-1	-1	4	24
COc1ccc(C(NC(=O)c2ccco2)c2ccc(OC)c(OC)c2)cc1 (stereo unspecified)	10	11	-2	4	10	2
CCOC(=O)C1=C(c2ccccc2)ON(C)C1c1ccccc1 (stereo unspecified)	-9	-4	2	-6	-15	-7
COc1ccc(C(=O)N[C@H](C(=O)NCCCSc2ccccc2)C(C)C)cc1	11	-10	12	10	13	-10
SMILES	Peg3 promoter	MITF TRPM1 inh	KKLEB cytotox	ABHD5-PLIN5 inh	HIF-2a block	CF NFkB block
O=C(c1cccc(Cl)c1)N1CCC2CC1c1cc(N3CCOCC3)ccc12 (stereo unspecified)	-4	-11	11	5	14	1
COc1cccc(NC(=O)CSc2nc3c(sc4ccccc43)c(=O)n2CCCN2CCCC2)c1	94*	98*	-14	12	-28	-6
Cc1csc(N2CCN(c3cc4c(cc3Cl)nc(-c3ccncc3)n4CCCN3CCCC3)CC2)n1	-3	90*	-7	8	18	15
CC(=O)[C@@]1(O)CC[C@H]2[C@@H]3C[C@H](C)C4=CC(=O)C=C[C@]4(C)[C@@]3(F)[C@@H](O)C[C@@]21C	4	-15	25	5	22	72*
CCn1c2ccccc2c2cc(N=C3SC(CC(=O)Nc4ccccc4)C(=O)N3C)ccc21 (stereo unspecified)	11	0	-52*	-2	20	56*
O=C1c2cccnc2C(=O)N1CO	16	-7	-3	-5	18	0
N#CC(C#N)=C1C=CC=CN1/C(=C\c1ccccc1)C(=O)c1cccs1	12	47	-26	2	-38	13
O=C(Nc1cnccn1)c1cccc(C(F)(F)F)c1	-18	-6	10	3	-35	4
COc1ccc2c(c1)c1nc3ccccc3nc1n2CC(=O)OC(C)C	55*	13	-56*	3	-2	23
COc1ccc(-c2nc3c(c(=O)[nH]c(=O)n3Cc3ccccc3)n2CCO)cc1	7	3	-2	-3	15	4
